Holding throughout (assay): DAPPL (digital affinity profiling via proximity ligation, sequencing); 10 mM Tris-HCl pH 7.5, 50 mM NaCl, 1 mM DTT, 4% glycerol, room temperature, 30 min; GST-TFs on glutathione beads, 16-mer random dsDNA library, 0.1% formaldehyde crosslink after washing; high values mean tight binding
The target of one experiment is T1, FEV (Homo sapiens, UniProt Q99581 1-238).
T1 sequence: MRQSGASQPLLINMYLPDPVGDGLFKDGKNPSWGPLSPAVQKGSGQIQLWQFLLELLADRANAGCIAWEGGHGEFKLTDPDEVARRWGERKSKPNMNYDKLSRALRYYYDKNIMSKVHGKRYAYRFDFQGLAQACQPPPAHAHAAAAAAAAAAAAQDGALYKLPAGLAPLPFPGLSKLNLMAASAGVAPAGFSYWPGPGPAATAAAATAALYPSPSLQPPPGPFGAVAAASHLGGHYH
The conditions noted are these: protein: recombinant; tags: N-terminal GST; dsDNA, one strand shown. The method, boiled down: (§1)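 Human transcription factors fused to GST were expressed in yeast, captured on glutathione beads, given DNA barcodes and pooled with a GST-only negative control. Pools were incubated with 200 nmole of a 16-mer random double-stranded DNA library in Tris/NaCl/DTT/glycerol buffer at room temperature for 30 min. They were then washed, crosslinked with 0.1% formaldehyde, proximity-ligated (BsaI/T4 ligase, 1 h, 37 °C), PCR-amplified and sequenced on an Illumina NextSeq500. Binding signal is each 6-mer's read frequency for a factor divided by its frequency for the GST control.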

Another experiment deals with ETV5 (Homo sapiens, UniProt P41161 1-510). As to conditions: protein: recombinant; tags: N-terminal GST; dsDNA, one strand shown. The method, boiled down:
as §1

A further experiment deals with HSF1 (Homo sapiens, UniProt Q00613 1-529). As to conditions: protein: recombinant; tags: N-terminal GST; chain copies: 3; dsDNA, one strand shown. In outline:
as §1

The target of the next experiment is T2, SPIC (Homo sapiens, UniProt Q8N5J4 1-248).
T2 sequence: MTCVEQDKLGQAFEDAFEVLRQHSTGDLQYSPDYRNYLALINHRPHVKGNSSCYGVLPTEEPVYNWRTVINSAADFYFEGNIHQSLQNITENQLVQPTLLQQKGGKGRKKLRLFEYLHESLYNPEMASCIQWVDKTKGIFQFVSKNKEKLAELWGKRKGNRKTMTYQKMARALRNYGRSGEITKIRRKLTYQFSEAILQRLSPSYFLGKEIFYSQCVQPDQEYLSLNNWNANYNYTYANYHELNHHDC
As to conditions: protein: recombinant; tags: N-terminal GST; dsDNA, one strand shown. In outline:
as §1

In a further experiment the target is ELF4 (Homo sapiens, UniProt Q99607 1-663). As to conditions: protein: recombinant; tags: N-terminal GST; dsDNA, one strand shown. In outline:
as §1

The next experiment deals with T3, ELK4 (Homo sapiens, UniProt P28324-2 1-405).
T3 sequence: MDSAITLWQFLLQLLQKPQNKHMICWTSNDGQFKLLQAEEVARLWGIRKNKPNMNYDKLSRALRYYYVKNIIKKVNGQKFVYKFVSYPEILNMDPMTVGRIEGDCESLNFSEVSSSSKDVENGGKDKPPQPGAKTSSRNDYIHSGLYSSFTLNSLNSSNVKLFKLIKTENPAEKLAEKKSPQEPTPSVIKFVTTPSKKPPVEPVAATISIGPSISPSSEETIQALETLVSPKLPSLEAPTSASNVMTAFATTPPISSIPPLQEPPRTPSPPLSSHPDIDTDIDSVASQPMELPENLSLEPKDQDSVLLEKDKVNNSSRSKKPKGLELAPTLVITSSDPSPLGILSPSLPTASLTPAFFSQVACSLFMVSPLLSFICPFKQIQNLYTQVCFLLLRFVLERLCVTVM
The conditions noted are these: protein: recombinant; tags: N-terminal GST; dsDNA, one strand shown. The method, boiled down:
as §1

In the next experiment the target is T4, ETV2 (Homo sapiens, UniProt O00321 1-342).
T4 sequence: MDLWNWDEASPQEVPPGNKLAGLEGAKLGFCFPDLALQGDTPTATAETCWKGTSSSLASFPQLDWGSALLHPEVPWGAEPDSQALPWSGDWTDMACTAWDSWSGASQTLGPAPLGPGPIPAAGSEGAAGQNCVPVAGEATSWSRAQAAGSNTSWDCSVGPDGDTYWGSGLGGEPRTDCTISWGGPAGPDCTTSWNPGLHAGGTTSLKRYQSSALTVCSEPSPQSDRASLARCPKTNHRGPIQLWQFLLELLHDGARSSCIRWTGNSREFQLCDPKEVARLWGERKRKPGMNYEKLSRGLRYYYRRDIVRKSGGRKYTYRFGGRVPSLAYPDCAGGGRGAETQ
The conditions noted are these: protein: recombinant; tags: N-terminal GST; dsDNA, one strand shown. In outline:
as §1

The next experiment addresses T5, ELF3 (Homo sapiens, UniProt P78545 1-371).
T5 sequence: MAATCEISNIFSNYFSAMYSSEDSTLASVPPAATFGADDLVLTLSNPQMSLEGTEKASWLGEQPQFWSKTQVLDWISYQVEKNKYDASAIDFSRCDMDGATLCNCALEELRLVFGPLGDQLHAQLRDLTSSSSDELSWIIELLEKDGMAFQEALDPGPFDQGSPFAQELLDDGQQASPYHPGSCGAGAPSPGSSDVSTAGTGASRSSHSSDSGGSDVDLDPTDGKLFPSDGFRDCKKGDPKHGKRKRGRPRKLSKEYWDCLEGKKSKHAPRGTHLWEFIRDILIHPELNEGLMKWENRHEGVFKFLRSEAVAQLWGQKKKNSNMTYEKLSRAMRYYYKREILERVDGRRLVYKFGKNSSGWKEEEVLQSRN
The conditions noted are these: protein: recombinant; tags: N-terminal GST; dsDNA, one strand shown. The method, boiled down: as §1

In another experiment the target is CRX (Homo sapiens, UniProt O43186 1-299). The conditions noted are these: protein: recombinant; tags: N-terminal GST; dsDNA, one strand shown. In outline: as §1
Chain of CRX (O43186 whole entry): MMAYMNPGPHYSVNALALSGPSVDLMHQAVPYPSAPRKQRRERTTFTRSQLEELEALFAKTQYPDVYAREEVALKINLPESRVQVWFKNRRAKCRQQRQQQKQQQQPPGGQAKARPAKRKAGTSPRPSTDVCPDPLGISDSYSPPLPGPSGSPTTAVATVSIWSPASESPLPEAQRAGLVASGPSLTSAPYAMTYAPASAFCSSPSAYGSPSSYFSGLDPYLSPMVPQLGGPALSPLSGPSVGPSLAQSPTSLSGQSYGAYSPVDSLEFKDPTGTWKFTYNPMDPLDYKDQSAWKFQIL
A further experiment has as its target ETV1 (Homo sapiens, UniProt P50549 1-477). The conditions noted are these: protein: recombinant; tags: N-terminal GST; dsDNA, one strand shown. The method, boiled down: as §1
The target of a further experiment is T6, ERF (Homo sapiens, UniProt P50548 1-548).
T6 sequence: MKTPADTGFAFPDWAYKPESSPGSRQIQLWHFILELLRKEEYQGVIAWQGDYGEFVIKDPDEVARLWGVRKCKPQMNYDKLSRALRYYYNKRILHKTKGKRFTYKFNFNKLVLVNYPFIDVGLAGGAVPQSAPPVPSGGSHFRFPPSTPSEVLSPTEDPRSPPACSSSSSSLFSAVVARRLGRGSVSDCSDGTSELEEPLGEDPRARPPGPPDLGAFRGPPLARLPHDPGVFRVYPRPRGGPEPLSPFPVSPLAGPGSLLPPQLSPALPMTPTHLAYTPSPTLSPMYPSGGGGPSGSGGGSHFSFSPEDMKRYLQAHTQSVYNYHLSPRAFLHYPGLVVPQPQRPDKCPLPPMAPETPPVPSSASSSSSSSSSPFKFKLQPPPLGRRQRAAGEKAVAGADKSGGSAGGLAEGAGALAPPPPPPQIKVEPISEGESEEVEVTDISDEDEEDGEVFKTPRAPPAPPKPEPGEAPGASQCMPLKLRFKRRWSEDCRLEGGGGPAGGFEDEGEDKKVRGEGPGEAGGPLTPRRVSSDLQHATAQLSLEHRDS
The conditions noted are these: protein: recombinant; tags: N-terminal GST; dsDNA, one strand shown. In outline: as §1

Another experiment deals with T7, ETV3L (Homo sapiens, UniProt Q6ZN32 1-361).
T7 sequence: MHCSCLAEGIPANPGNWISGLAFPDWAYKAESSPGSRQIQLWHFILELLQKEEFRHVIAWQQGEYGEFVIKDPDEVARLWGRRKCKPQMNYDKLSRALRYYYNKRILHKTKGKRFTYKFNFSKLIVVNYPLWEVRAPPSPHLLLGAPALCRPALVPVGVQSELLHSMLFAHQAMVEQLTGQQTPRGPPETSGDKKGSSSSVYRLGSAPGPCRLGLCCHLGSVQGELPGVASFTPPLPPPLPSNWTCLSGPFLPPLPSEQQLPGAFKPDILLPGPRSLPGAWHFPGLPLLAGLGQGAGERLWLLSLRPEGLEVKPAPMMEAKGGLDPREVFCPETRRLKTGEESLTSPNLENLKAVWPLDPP
As to conditions: protein: recombinant; tags: N-terminal GST; dsDNA, one strand shown. The method, boiled down:
as §1

The target in the next experiment is T8, ETS2 (Homo sapiens, UniProt P15036 1-469).
T8 sequence: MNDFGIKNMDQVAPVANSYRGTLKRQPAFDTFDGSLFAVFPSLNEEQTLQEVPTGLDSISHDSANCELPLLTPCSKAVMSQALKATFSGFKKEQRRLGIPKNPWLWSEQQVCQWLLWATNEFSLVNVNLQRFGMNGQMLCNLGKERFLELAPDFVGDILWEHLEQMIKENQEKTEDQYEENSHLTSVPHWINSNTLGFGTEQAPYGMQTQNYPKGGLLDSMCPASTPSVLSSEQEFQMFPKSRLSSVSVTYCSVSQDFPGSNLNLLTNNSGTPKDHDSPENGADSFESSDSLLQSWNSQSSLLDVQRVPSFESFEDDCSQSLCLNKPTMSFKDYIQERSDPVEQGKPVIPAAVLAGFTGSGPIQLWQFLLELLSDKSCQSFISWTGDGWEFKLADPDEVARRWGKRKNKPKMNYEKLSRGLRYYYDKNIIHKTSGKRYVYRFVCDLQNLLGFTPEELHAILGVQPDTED
The conditions noted are these: protein: recombinant; tags: N-terminal GST; dsDNA, one strand shown. The method, boiled down:
as §1

The target of another experiment is T9, SPDEF (Homo sapiens, UniProt O95238 1-335).
T9 sequence: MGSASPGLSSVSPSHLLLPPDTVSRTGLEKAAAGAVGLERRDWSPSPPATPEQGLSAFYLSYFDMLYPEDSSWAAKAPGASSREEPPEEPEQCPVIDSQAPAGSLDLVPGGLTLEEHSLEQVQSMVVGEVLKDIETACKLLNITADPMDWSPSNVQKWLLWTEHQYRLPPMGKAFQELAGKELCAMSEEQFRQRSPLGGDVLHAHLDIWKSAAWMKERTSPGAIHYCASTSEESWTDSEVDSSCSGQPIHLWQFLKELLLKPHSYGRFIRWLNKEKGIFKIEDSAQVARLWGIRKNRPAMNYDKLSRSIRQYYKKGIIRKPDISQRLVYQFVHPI
The conditions noted are these: protein: recombinant; tags: N-terminal GST; dsDNA, one strand shown. In outline:
as §1

The target of a further experiment is T10, ETV7 (Homo sapiens, UniProt Q9Y603 1-341).
T10 sequence: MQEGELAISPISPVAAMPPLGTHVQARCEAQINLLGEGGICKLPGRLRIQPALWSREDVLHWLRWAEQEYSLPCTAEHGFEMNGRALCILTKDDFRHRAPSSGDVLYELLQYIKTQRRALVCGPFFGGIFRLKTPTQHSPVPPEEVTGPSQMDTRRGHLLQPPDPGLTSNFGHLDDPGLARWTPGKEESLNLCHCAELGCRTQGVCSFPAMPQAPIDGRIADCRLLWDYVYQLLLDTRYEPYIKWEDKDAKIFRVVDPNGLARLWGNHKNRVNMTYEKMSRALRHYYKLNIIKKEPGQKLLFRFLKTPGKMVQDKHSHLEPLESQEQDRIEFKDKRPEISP
The conditions noted are these: protein: recombinant; tags: N-terminal GST; dsDNA, one strand shown. In outline: as §1

A further experiment concerns the target T11, ELF5 (Homo sapiens, UniProt Q9UKW6-2 1-255).
T11 sequence: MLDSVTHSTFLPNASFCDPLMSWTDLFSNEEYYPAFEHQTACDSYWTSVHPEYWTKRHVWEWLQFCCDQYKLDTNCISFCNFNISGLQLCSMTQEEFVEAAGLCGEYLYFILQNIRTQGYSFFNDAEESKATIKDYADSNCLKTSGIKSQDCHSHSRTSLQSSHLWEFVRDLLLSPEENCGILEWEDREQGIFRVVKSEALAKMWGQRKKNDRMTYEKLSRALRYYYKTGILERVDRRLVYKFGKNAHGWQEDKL
As to conditions: protein: recombinant; tags: N-terminal GST; dsDNA, one strand shown. In outline: as §1

In another experiment the target is T12, ETV3 (Homo sapiens, UniProt P41162-2 1-143).
T12 sequence: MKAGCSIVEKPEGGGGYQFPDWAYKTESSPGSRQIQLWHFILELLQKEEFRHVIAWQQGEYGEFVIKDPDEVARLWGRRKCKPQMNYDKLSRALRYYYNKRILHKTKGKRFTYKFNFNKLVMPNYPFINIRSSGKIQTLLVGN
As to conditions: protein: recombinant; tags: N-terminal GST; dsDNA, one strand shown. In outline:
as §1

In another experiment the target is ETV6 (Homo sapiens, UniProt P41212 1-452). The conditions noted are these: protein: recombinant; tags: N-terminal GST; dsDNA, one strand shown. The method, boiled down: as §1
Chain of ETV6 (P41212 whole entry): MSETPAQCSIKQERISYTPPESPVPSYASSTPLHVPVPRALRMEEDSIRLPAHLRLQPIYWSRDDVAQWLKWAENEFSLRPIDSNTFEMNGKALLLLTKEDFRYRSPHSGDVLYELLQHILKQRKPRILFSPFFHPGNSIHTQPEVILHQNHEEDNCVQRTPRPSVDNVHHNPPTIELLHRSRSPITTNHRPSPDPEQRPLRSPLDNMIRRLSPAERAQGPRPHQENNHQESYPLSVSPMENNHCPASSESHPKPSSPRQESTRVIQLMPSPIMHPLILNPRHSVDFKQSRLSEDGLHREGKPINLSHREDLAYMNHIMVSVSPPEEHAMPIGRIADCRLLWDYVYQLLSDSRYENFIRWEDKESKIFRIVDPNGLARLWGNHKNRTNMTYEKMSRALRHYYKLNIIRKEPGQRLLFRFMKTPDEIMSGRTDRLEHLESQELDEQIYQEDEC

Chain of ETV5 (P41161 whole entry): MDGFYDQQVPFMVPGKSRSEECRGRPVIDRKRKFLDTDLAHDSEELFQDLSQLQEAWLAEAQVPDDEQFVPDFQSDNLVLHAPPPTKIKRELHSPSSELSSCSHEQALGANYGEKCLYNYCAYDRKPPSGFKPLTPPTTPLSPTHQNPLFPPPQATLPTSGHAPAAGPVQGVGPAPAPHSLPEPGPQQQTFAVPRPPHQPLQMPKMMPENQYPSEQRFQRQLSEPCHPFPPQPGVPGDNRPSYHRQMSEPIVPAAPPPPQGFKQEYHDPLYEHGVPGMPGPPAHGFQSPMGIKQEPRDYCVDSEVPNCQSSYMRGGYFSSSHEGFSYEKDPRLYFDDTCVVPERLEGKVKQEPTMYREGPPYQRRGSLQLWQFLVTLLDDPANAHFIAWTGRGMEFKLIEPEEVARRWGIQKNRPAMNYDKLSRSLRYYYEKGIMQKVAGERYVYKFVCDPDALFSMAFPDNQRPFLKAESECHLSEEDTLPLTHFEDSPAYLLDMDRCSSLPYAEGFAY
Chain of ETV1 (P50549 whole entry): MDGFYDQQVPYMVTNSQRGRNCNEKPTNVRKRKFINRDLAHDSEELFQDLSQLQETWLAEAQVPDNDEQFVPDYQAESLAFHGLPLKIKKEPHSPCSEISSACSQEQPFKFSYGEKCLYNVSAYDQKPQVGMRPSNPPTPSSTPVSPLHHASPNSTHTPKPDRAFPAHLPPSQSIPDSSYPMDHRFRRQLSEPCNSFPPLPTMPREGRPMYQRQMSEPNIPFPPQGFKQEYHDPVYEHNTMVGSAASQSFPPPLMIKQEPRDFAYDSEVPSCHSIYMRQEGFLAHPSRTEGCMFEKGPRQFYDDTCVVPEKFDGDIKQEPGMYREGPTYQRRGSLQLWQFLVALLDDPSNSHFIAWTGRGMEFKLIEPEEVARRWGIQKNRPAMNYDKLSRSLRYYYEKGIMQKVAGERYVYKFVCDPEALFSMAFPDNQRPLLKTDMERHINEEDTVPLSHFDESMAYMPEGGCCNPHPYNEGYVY
Chain of ELF4 (Q99607 whole entry): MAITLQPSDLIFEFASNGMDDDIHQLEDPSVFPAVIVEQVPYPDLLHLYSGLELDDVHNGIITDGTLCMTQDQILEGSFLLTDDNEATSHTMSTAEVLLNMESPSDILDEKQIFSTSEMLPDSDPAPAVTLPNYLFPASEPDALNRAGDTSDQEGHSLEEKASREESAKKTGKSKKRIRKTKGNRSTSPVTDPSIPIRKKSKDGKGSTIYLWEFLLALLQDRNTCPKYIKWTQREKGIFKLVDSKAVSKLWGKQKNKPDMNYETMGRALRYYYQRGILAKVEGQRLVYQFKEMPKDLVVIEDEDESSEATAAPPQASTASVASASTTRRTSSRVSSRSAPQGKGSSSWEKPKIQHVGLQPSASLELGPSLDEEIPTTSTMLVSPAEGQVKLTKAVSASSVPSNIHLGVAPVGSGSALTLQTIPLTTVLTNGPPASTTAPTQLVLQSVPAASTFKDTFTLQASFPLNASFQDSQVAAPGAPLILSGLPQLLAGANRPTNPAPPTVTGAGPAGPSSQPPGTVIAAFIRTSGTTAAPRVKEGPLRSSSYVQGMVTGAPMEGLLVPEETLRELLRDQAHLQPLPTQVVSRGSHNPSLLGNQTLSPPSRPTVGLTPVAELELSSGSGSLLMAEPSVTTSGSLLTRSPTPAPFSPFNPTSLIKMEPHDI
Chain of HSF1 (Q00613 whole entry): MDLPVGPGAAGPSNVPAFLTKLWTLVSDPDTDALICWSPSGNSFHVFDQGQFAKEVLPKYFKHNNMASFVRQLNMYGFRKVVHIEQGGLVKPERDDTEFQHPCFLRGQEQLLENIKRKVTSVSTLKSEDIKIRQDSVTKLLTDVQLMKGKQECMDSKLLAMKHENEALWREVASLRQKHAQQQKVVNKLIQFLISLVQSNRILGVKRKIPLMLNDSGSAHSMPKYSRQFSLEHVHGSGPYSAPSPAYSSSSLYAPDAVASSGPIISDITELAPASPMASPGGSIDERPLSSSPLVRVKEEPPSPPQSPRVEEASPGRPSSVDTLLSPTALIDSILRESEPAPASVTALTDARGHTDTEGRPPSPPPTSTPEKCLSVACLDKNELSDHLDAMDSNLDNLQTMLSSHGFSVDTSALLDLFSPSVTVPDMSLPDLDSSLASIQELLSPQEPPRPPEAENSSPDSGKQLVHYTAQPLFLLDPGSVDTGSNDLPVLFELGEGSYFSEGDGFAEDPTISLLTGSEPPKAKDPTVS

For the sequence CCCATT, the binding signal was 1.28 fold enrichment (6-mer frequency, TF over GST control) with FEV; 1.38 fold enrichment (6-mer frequency, TF over GST control) with ETV5; 1.15 fold enrichment (6-mer frequency, TF over GST control) in the experiment with HSF1; 1.43 fold enrichment (6-mer frequency, TF over GST control) with SPIC; 1.23 fold enrichment (6-mer frequency, TF over GST control) with ELF4; 1.26 fold enrichment (6-mer frequency, TF over GST control) with ELK4. Also, the binding signal with ETV2 was 1.56 fold enrichment (6-mer frequency, TF over GST control); with ELF3, 1.22 fold enrichment (6-mer frequency, TF over GST control); with CRX, 1.19 fold enrichment (6-mer frequency, TF over GST control); with ETV1 it was 1.25 fold enrichment (6-mer frequency, TF over GST control); in the experiment with ERF it was 1.32 fold enrichment (6-mer frequency, TF over GST control); with ETV3L, 1.3 fold enrichment (6-mer frequency, TF over GST control). In addition, the binding signal was 1.43 fold enrichment (6-mer frequency, TF over GST control) in the experiment with ETS2; 1.19 fold enrichment (6-mer frequency, TF over GST control) in the experiment with SPDEF; 1.38 fold enrichment (6-mer frequency, TF over GST control) with ETV7; 1.4 fold enrichment (6-mer frequency, TF over GST control) with ELF5; 1.24 fold enrichment (6-mer frequency, TF over GST control) with ETV3; 1.29 fold enrichment (6-mer frequency, TF over GST control) with ETV6.
